Assay outcomes from PubChem.
In the library only some 3.8% were active in any assay of this set; here they are far more common.
Y pestis TopoI: blocks Yersinia pestis topoisomerase I activity; activity, % at 10 µM; Y. pestis Topo-I cleavage product accumulation, plate reader; 360,000 compounds, 0.064% hits; AID 504884; in the data active means activity above about 50%, passing the limit was not always enough
PrPC TRFRET: inhibitors of human cell surface prion protein PrPC; inhibition, % at 13.8 µM; TR-FRET read-out; P04156; 370,000 compounds, 0.43% hits; in the data active means inhibition above about 24%; further: 0% = median of the test wells and 100% = reference compound wells
Mtb FBA inh: Mtb fructose-bisphosphate aldolase inhibition. purified M. tuberculosis FBA, fluorescence read-out. inhibition, % at 1 µM. P9WQA3. AID 588726. 360,000 compounds, 2.3% hits; in the data active means inhibition above about 27%;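 further: 0% = vehicle and 100% = reference inhibitor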
Target sequence (P9WQA3 whole entry, looked up): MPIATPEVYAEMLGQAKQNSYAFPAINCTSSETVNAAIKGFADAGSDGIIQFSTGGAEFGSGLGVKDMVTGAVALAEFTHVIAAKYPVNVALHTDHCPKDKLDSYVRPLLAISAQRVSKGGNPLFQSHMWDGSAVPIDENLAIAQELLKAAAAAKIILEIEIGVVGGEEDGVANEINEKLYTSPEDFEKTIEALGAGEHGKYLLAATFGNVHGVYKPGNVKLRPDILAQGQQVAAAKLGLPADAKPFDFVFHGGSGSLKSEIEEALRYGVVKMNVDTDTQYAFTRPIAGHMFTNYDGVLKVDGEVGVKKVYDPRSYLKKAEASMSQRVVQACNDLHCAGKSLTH
PrP UTR inh: suppresses PrP 5' UTR mRNA reporter expression; cell-based PrP 5' UTR mRNA reporter, plate reader; 340,000 compounds, 0.35% hits; inhibition, % (concentration not given with the values); in the data active means inhibition above about 52%; further: 0 = median of the neutral control wells
GDH-TPI counter: inhibits GDH-TPI coupling enzymes, artifact for Mtb FBA screen | GDH-TPI coupled enzyme counterscreen, NADH absorbance | inhibition, % at 4.8 µM | AID 588335 | 360,000 compounds, 1.2% hits; in the data active means inhibition above about 30%;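 further: 0% = DMSO wells and 100% = wells lacking the enzyme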
Mtb hypoxia rep: inhibitors of hypoxia-regulated fluorescent reporter in Mycobacterium tuberculosis. M. tuberculosis hypoxia-regulated fluorescent reporter, fluorescence. fluorescence inhibition, % (concentration not given with the values). 300,000 compounds, 0.1% hits. AID 1159583; in the data active means fluorescence inhibition mostly above about 23%, no sharp cut-off; inactive means mostly below about 17%
An asterisk follows results filed as active; / = not tested or not shown; + = active, no number; ! = repeats disagree.

SMILES	Y pestis TopoI	PrPC TRFRET	Mtb FBA inh	PrP UTR inh	GDH-TPI counter	Mtb hypoxia rep
C=CCn1c(=N)c(C(=O)NCCCOC)cc2c(=O)n3ccccc3nc21	-1	-38	+	-9	12	/
O=c1[nH]c(/C=C\c2ccc(O)cc2)nc(O)c1[N+](=O)[O-]	-4	-25	-10	-13	41*	-8
CCCCOCCCn1c(N)c(C(=O)OC(C)COC)c2nc3ccccc3nc21 (stereo not drawn)	5	-12	121*	-11	21	/
O=C(Nc1ccc(F)cc1)C(c1ccccc1)N1CCN(S(=O)(=O)c2ccc3ccccc3c2)CC1 (stereo not drawn)	3	19	30*	1	12	4
COc1ccc(C2C=CCN(S(=O)(=O)c3ccc4ccccc4c3)CC(=O)N2Cc2ccc(F)cc2)cc1 (stereo not drawn)	/	/	/	/	/	0
CCCCn1c(=O)[nH]c(=O)c2c1nc(-c1ccc(-c3ccc(F)cc3)o1)n2C	/	-3	/	/	/	37*
CCCC(c1nnnn1Cc1ccc(OC)cc1)N1CCN(c2ccccc2)CC1 (stereo not drawn)	26	12	4	-1	-2	/
COc1cc(C=NNC(=O)CNC(=O)c2ccncc2)ccc1O	/	/	/	/	/	-1
O=C(N/N=C/c1sc(=O)n(-c2ccccc2)c1Cl)c1ccncc1	-5	-18	-3	-27	36*	/
CC(=O)C(C)Oc1cc(C)cc2oc(=O)c(C)c(C)c12 (stereo not drawn)	3	-2	20	-3	5	1
CCOC(=O)C(C)Sc1nnc2c3ccccc3n(C)c2n1 (stereo not drawn)	14	9	0	-24	32*	19
CC(C)(C)c1cc(C(=O)NN=Cc2ccc(F)cc2)n(-c2ccccc2)n1	/	/	/	/	/	14
O=C(CC1OC(=O)c2ccccc21)c1ccco1 (stereo not drawn)	5	-10	-2	-23	41*	9
CSc1nc2c(c(-c3ccccc3)c1C#N)CCC2	0	9	2	4	22	9
CCCc1cc(NCCOCCO)n2c(nc3ccccc32)c1C#N	6	0	+	/	15	/
CCOC(=O)C1C2COc3ccccc3C2N2C(=O)N(c3ccc(Br)cc3)C(=O)[C@]12C (stereo partly drawn)	/	/	/	/	/	3
COc1ccc(-c2ccc(C#N)c(SCC(=O)NCCc3ccccc3)n2)cc1OC	3	/	152*	-16	13	3
C=CCn1cc(C=NNc2nc3ccccc3[nH]2)c2ccccc21	/	/	/	/	/	1
CNC(=O)N(O)C1N(/N=C/c2ccc(SC)cc2)C(=S)SC1(C)C (stereo not drawn)	5	9	0	-21	36*	/
CCC12CN3CCN(CC(C3)/C1=N/NC(N)=O)C2	0	0	-2	-12	-1	/
CCOC(=O)c1sc2nc3c(cc2c1N)COC(C)(CC)C3 (stereo not drawn)	5	-6	4	-37	7	12
COc1ccc2nc(N=C(N)NC(=O)Nc3ccccc3)nc(C)c2c1	/	/	/	/	/	-14
O=C(c1cccnc1)N1CCN(c2ccc(Cl)cc2)CC1	-11	1	3	-17	32*	3
CCOC(=O)c1ccc(Nc2ncnc3ccccc23)cc1	-2	11	2	-21	57*	-8
CC(=O)c1ccc(N2CCCCCC2)c(F)c1	-2	5	-6	-62	34*	/
SMILES	Y pestis TopoI	PrPC TRFRET	Mtb FBA inh	PrP UTR inh	GDH-TPI counter	Mtb hypoxia rep
C#CCOCCOCCOCCNc1nc(N2CCN(C(=O)C(CCC(=O)O)n3cc(C(N)CC(C)C)nn3)CC2)nc(N2CCN(C(=O)C(Cc3ccc(O)cc3)n3cc(C(N)C(C)CC)nn3)CC2)n1 (stereo not drawn)	/	/	/	/	/	2
CC(=O)Nc1cc2nc(C)n(Cc3ccc([N+](=O)[O-])cc3)c2nc1C	-5	-17	-3	-18	7	7
CNc1cncc(-c2cccnc2)n1	6	1	+	/	21	/
CC(=NNC(=O)Cc1cccn1C)c1ccc([N+](=O)[O-])cc1	/	/	/	/	/	9
CCn1cc(C(=O)NCC2CCCO2)c2cc(OC)c(OC)cc2c1=O (stereo not drawn)	-5	4	-2	-15	11	5
CC(=NNC(=O)c1cc(C2CC2)[nH]n1)c1cccs1	/	/	/	/	/	0
O=C(O)c1ccccc1NS(=O)(=O)c1ccc(NN=Cc2ccc(F)cc2)c([N+](=O)[O-])c1	-9	/	-2	-11	13	4
COc1cc(C=NNC(=O)CN2CCCCC2)ccc1OCc1ccc(Br)cc1	/	/	/	/	/	3
COc1cc2c(cc1NC(=O)Nc1ccccc1)oc1ccccc12	-24	24	0	-14	15	9
Fc1ccc(COc2ccc(C=Nn3cnnc3)cc2)cc1	/	/	/	/	/	26
CCn1cc(/C=C(\NC(=O)c2cc(OC)c(OC)c(OC)c2)C(=O)N2CCOCC2)c2ccccc21	27	0	0	/	31*	/
CC(NC(=O)c1nc[nH]c1C(=O)N1CCN(c2ccccc2)CC1)c1ccccc1 (stereo not drawn)	/	/	/	/	/	6
CC(=O)Nc1ccc(NC(=S)NC(=O)/C=C/c2ccco2)cc1	-2	-20	2	-9	6	-2
Nc1ccc(-c2nc3ncccc3o2)cc1	-2	14	+	-15	43*	20
Cc1noc(C=CN(C)C)c1S(=O)(=O)N1CCCC(C(=O)Nc2ccc3c(c2)OCO3)C1 (stereo not drawn)	/	/	/	/	/	5
COc1cc(F)cc(C2=CC(=O)CC(c3ccc(F)cc3)C2)c1 (stereo not drawn)	/	/	/	/	/	6
CCn1c(SCC(=O)NCCc2ccccc2)nc2sc3c(c2c1=O)CCN(C)C3	11	-7	17	-5	35*	16
CC=CC=CC(=O)N1CC2(CC(c3cccc(NC(=O)CC(c4ccccc4)c4ccccc4)c3)=NO2)CC1C(N)=O (stereo not drawn)	/	/	/	/	/	11
N#Cc1c(C(F)(F)F)cc(-c2ccccc2Cl)[nH]c1=O	4	2	145*	0	10	2
O=C(Nc1cccnc1)c1cc2c(ccc3ccccc32)o1	13	/	0	-70	32*	-1
Cc1ccc(C(=O)N/C(=C\c2ccc(-c3cccc([N+](=O)[O-])c3)o2)C(=O)NCCCN2CCOCC2)cc1	1	-33	0	-20	47*	1
CC(=O)Oc1ccc(C#CC=C2c3ccccc3C(=O)N2c2ccccc2)cc1	/	/	/	/	/	7
O=S1(=O)N=C(N/N=C/c2cccs2)c2ccccc21	-2	-3	-3	-5	39*	/
